This is a sample that favours compounds with a hit; in the whole collection about 1.2% have one here.
TexasRed fluor – alters Texas Red total fluorescence, flagging assay interference. Potency, µM (top dose mostly 106 µM). AID 1479. actives 0.29% (n = 280,000). TRb/SRC2 Texas Red total fluorescence interference; active = well fitted curve in either direction with a large enough effect; inconclusive = small, poorly fitted or top-dose-only effect
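Flags fluorescent or light-absorbing compounds by total fluorescence, S + 2P, at 555 nm excitation and 632 nm emission. Mixture: 20 nM Texas Red SRC2 peptide, 0.6 uM human TRb LBD, 1 uM T3, 5% DMSO; compound exposure 5 h at ambient temperature.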
GoLoco inh red – inhibitors of human Gai1-RGS12 GoLoco interaction (red fluorophore) | Gai1:RGS12 GoLoco peptide FP, rhodamine, 10 min | AID 880 | Potency, µM (top dose mostly 61.6 µM), actives largely listed as inhibitors | P63096 | actives 0.44% (n = 230,000); active = well fitted inhibition curve with a large enough effect, not every such curve was filed as active; inactive = no such curve, though single readings can be large or run the other way; note: nearly all actives have a fitted effect of over 30% in size
TRb SRC2 PPI – disrupts binding of human TR beta to SRC2; TRbeta-SRC2 peptide binding, fluorescence polarization; receptor liganded with 1 µM T3; Potency, µM (series often up to 106 µM), usual class: inhibitors; AID 1469; actives 0.065% (n = 280,000); note: nearly all actives have a fitted effect of over 50% in size
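TRb LBD 0.6 uM + Texas Red SRC2 peptide 20 nM, 1 uM T3, Tris buffer w/ 5% DMSO; compound pinned, 5 h RT; FP read ex 555/em 632; normalized to unbound and bound controls.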
VDR inhibitor – blocks the human vitamin D receptor | actives 0.93% (n = 400,000) | P11473 | Potency, µM, usual class: inhibitors | VDR-SRC2-3 peptide fluorescence polarization, 2 h | AID 504847
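VDR–SRC2-3 interaction, FP format. Cmpds 23 nl via pintool, brief spin, 2 h ambient incubation.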
KAT2A inh – inhibitors of human GCN5L2 histone acetyltransferase | Potency, µM (series often up to 58.9 µM), most hits filed as inhibitors | actives 0.21% (n = 390,000) | Q92830 | AID 504327 | GCN5L2 HAT assay, ThioGlo1 CoA-SH fluorescence
Target sequence (Q92830 whole entry, looked up): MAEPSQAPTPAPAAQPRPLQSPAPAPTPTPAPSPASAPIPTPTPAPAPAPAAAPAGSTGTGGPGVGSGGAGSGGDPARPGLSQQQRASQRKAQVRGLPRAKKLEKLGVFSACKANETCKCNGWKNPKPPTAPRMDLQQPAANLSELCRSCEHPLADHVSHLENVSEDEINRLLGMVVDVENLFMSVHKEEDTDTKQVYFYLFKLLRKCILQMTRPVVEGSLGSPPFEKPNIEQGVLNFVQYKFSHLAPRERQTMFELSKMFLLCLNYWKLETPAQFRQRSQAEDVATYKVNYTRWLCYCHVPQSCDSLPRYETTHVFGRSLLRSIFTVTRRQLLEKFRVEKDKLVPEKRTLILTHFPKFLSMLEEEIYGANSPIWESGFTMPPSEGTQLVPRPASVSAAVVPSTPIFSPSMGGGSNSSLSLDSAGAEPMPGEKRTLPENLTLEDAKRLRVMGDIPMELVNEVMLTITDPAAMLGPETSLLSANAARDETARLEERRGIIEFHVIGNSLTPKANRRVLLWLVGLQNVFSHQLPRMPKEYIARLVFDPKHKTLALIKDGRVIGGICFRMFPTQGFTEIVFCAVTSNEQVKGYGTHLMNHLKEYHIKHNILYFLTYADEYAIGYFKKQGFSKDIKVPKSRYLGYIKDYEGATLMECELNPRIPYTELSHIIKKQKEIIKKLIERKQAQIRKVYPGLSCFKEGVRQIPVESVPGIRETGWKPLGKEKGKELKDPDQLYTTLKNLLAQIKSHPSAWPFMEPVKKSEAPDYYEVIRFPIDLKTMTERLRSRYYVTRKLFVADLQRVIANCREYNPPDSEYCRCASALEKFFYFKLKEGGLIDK
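GCN5L2 (20nM final) in 50mM HEPES, 0.1mM EDTA pH 7.5, 0.01% Tween-20 was preincubated 15 min at room temperature with compound, then given ThioGlo1 (50uM), H3(1-25) peptide (75uM) and acetyl-CoA (70uM); CoA-thiol fluorescence (Ex340/Em540) was read at 0 and 20 min.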
Each line names hits and unclear results; the compound was inactive in the other large screens; ! = repeats disagree; [ ] = another dose, or the depositor's remark. Unless noted, calls come from the whole dose curve; as a rule, active = well fitted curve in the direction sought with a large enough effect; inconclusive = small, poorly fitted or top-dose-only effect, or another doubt; inactive = no such curve, though single readings can be large; an effect the other way counts as inactive or inconclusive.

CN(Cc1ccccc1)C(=O)NC1CCCCC1	none
NC(=O)c1cc[n+](CC2=C(C(=O)O)N3C(=O)C(NC(=O)C(c4ccccc4)S(=O)(=O)[O-])C3SC2)cc1 (configuration not stated)	none (no result: VDR inhibitor, KAT2A inh)
Cc1ccc(-c2cc(C(=O)N3CC(C)OC(C)C3)c3ccccc3n2)o1 (configuration not stated)	KAT2A inh 22µM (no result: TexasRed fluor, GoLoco inh red, TRb SRC2 PPI)
CC(C)(C)NC(=O)C(c1ccncc1)N(Cc1ccco1)C(=O)c1ccc(-c2ccccc2)[nH]1 (configuration not stated)	VDR inhibitor 71µM
Cc1nc2cc(NC(=O)N3CCN(c4ccccn4)CC3)ccc2o1	none (no result: KAT2A inh)
Cc1cccc(C=CC(=O)c2ccccc2)c1	VDR inhibitor 45µM (no result: TexasRed fluor, GoLoco inh red, TRb SRC2 PPI, KAT2A inh)
N#C/C(=C\c1ccc(OCc2ccc(Cl)cc2Cl)cc1)c1nc2ccccc2[nH]1	TexasRed fluor 282µM[quencher] (no result: GoLoco inh red)
Cc1ccc(-c2cc(C(=O)N3CC(C)CC(C)C3)c3ccccc3n2)o1 (configuration not stated)	VDR inhibitor inconclusive (no result: TexasRed fluor, GoLoco inh red, TRb SRC2 PPI)
Cc1ccc(Nc2nnc(-c3ccc(C)c(S(=O)(=O)N4CCOCC4)c3)c3ccccc23)c(C)c1	TexasRed fluor 0.014µM[quencher] (no result: GoLoco inh red)
Cc1ccccc1Nc1nnc(-c2ccc(C)c(S(=O)(=O)N3CCOCC3)c2)c2ccccc12	none (no result: GoLoco inh red)
O=C(Cn1sc2ccccc2c1=O)NC12CC3CC(CC(C3)C1)C2	GoLoco inh red 28µM, VDR inhibitor inconclusive, KAT2A inh 14µM
COc1ccc(C(=O)/C=C/c2ccccc2)cc1	VDR inhibitor 25µM
O=c1[nH][nH]c(=S)n1C1CCCCC1	VDR inhibitor 35µM, KAT2A inh 16µM
NS(=O)(=O)c1cc2c(cc1Cl)=NC(CCC(=O)O)=NS=2(=O)O	none (no result: TexasRed fluor, TRb SRC2 PPI, VDR inhibitor, KAT2A inh)
O=C(Oc1cccccc1=O)c1ccccc1	none
C=CCOC(=O)C(=O)/C=C/c1coc2ccccc2c1=O	VDR inhibitor 14µM
CN1\C(=C/C=C/C=C/C=[N+](C)C)C(C)(C)c2ccccc21	TexasRed fluor 50µM[fluorescent], TRb SRC2 PPI inconclusive, VDR inhibitor inconclusive
O=C(Nc1ccc2nc(-c3ccco3)c(-c3ccco3)nc2c1)N1CCN(c2ccccn2)CC1	VDR inhibitor 89µM, KAT2A inh 10µM
O=[N+]([O-])c1ccc(O)cc1C(F)(F)F	none (no result: GoLoco inh red, VDR inhibitor, KAT2A inh)
NS(=O)(=O)c1ccc(NC(=S)NC(=O)c2ccc(-c3ccccc3)cc2)cc1	TexasRed fluor 0.32µM[quencher]
CC(=O)N1c2ccc(S(=O)(=O)N3CCC(C(=O)NCc4ccc(Cl)cc4)CC3)cc2CC1C (configuration not stated)	VDR inhibitor 25µM (no result: TexasRed fluor, GoLoco inh red, TRb SRC2 PPI)
COc1ccc(C(=O)Nc2ccc(N3CCOCC3)c(C(F)(F)F)c2)cc1OC	TexasRed fluor 11µM[quencher] (no result: GoLoco inh red)
CC1(C)CC(=O)C(C(C2=C(O)CC(C)(C)CC2=O)c2ccc([N+](=O)[O-])cc2)C(=O)C1 (configuration not stated)	VDR inhibitor inconclusive (no result: GoLoco inh red)
COCCNc1nc(-c2ccc(N(C)C)cc2)nc2ccccc12	VDR inhibitor 79µM
CC(=Nc1ccccc1N)c1c(C)cc(=O)n(O)c1O	none (no result: GoLoco inh red)
O=C(O)COc1ccccc1/C=C1\C(=O)Nc2ccc(Br)cc21	VDR inhibitor inconclusive (no result: TexasRed fluor, GoLoco inh red, TRb SRC2 PPI)
CN1CCN(c2ccc3nc(-c4ccc5nc(-c6ccc(O)cc6)[nH]c5c4)[nH]c3c2)CC1	none (no result: TexasRed fluor, TRb SRC2 PPI, VDR inhibitor, KAT2A inh)
CCCCCCCCCCCCCCCCCC(N)=O	none (no result: GoLoco inh red, VDR inhibitor, KAT2A inh)
Cc1ccc(CNCc2ccccc2)s1	TexasRed fluor 18µM[quencher] (no result: GoLoco inh red)
COc1cccc2c1C(=O)c1c(O)c3c(c(O)c1C2=O)C[C@@](O)(C(C)=O)C[C@@H]3O[C@H]1C[C@H](N)[C@H](O)[C@H](C)O1	TexasRed fluor 45µM![fluorescent], GoLoco inh red 1.6µM, TRb SRC2 PPI 22µM!, VDR inhibitor inconclusive, KAT2A inh inconclusive
C=C(C)C(=O)OC[C@@H]1CCC[N@+]2(C)CCCCC12 (some centres not stated)	none (no result: KAT2A inh)
O=c1cc(O)n(C2CCCCCC2)c(=O)[nH]1	VDR inhibitor inconclusive (no result: TexasRed fluor, GoLoco inh red, TRb SRC2 PPI)
CCN(CC)c1ccc(N=Cc2cc(Br)ccc2O)cc1	TRb SRC2 PPI 50µM, VDR inhibitor inconclusive
Cc1ccccc1-n1c(C)cc(/C=N/Nc2ccc([N+](=O)[O-])cn2)c1C	GoLoco inh red 3.2µM
S=c1[nH]nc(Nc2cccc3ccccc23)s1	KAT2A inh inconclusive
Cc1ccc(S(=O)(=O)N2CCN(c3nc(-c4cccs4)nc4cccnc34)CC2)cc1	none (no result: TexasRed fluor, GoLoco inh red, TRb SRC2 PPI, KAT2A inh)
COn1cnnc1-c1ccccc1	GoLoco inh red 8.9µM, KAT2A inh inconclusive
O=C(NC(=S)Nc1ccc(-c2ccccc2)cc1)c1ccccc1	none (no result: TexasRed fluor, GoLoco inh red, TRb SRC2 PPI, KAT2A inh)
C/C1=C2/[N-]C(C(CC(N)=O)[C@@]2(C)CCC(=O)NCC(C)OP(=O)([O-])O[C@H]2[C@@H](O)[C@@H](n3cnc4cc(C)c(C)cc43)O[C@@H]2CO)[C@]2(C)N=C(/C(C)=C3N=C(/C=C4N=C1C(CCC(N)=O)C\4(C)C)[C@@H](CCC(N)=O)[C@]\3(C)CC(N)=O)[C@@H](CCC(N)=O)[C@]2(C)CC(N)=O.CC(=O)O.[Co] (some centres not stated)	VDR inhibitor 10µM (no result: TexasRed fluor, GoLoco inh red, TRb SRC2 PPI)
Cc1ccccc1NC(=O)CN1C(=O)C2C3CC(C(Br)C3Br)C2C1=O (configuration not stated)	VDR inhibitor 79µM
Cc1ccc(OC2C(O)COC2/C=C/C#Cc2ccc(C(C)(C)C)cc2)cc1 (configuration not stated)	none (no result: GoLoco inh red, VDR inhibitor, KAT2A inh)
CC(=O)/C(C[N+]1(C)CCCCC1)=N\O	GoLoco inh red 3.2µM
COC(=O)[C@H]1[C@H]2C[C@@H]3c4[nH]c5ccccc5c4CCN3C[C@H]2C[C@@H](OC(=O)c2cc(OC)c(OC)c(OC)c2)[C@@H]1OC	VDR inhibitor 35µM, KAT2A inh inconclusive (no result: TexasRed fluor, GoLoco inh red, TRb SRC2 PPI)
O=c1[nH]c(=O)c2[nH]cnc2[nH]1	none (no result: GoLoco inh red, VDR inhibitor, KAT2A inh)
CCC1(CC)C(=O)C2=C3C1[C@H](C(=O)OC)CC(C(=O)OC)C[C@H]3n1c(=O)n(-c3ccccc3)c(=O)n1[C@H]2C (some centres not stated)	TexasRed fluor 45µM[fluorescent], TRb SRC2 PPI inconclusive (no result: GoLoco inh red, KAT2A inh)
Cc1cc(C(=O)CCl)c(C)n1CCc1ccc(F)cc1	none
CC(NC(=O)Nc1ccc(O)cc1)(C(F)(F)F)C(F)(F)F	TRb SRC2 PPI 35µM
O=C1C=CC(=O)N1N(c1ccccc1)c1ccccc1	VDR inhibitor 13µM
Cc1n[nH]c(C)c1N1C(=O)c2cccc3c(N4CCCCCC4)ccc(c23)C1=O	GoLoco inh red 20µM
CCC(=O)Nc1cccc(C(=O)/C=C/c2cccs2)c1	none
O=C(c1ccc(Cl)c(S(=O)(=O)N2CCCC2)c1)N1CCN(c2ccccc2)CC1	VDR inhibitor 32µM
CCOC(=O)N1CCN(c2nc(-c3ccco3)cc(C(F)(F)F)n2)CC1	KAT2A inh 4µM
CC1CCC2C(=O)N3C(CCC(C)C3c3ccc(-c4ccco4)cc3)C(=O)N2C1c1ccc(-c2ccco2)cc1 (configuration not stated)	none (no result: GoLoco inh red, VDR inhibitor, KAT2A inh)
CCOc1ccc(/C=C/C(=O)c2ccccc2)cc1OC	VDR inhibitor 79µM
